Screening data as filed in PubChem BioAssay.
Pf growth 48h – P. falciparum growth inhibition at 48 hours (one generation) | P. falciparum luciferase growth in erythrocytes, 48 h | Potency, µM (titrated, usually from 28.7 µM), for inactives: at the highest dose activity change, negative = inhibition, hits mostly inhibitors | hit rate 5.9% among 310,000; active means well fitted inhibition curve with a large enough effect; inconclusive means small, poorly fitted or top-dose-only effect, or another doubt; inactive means no such curve, though single readings can be large or run the other way; further: potency means the concentration at half of the fitted maximal effect; on the % scale 0 is the no-effect control and ±100 the full control effect
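Compounds are pin-transferred into medium, infected erythrocytes (2% hematocrit, 0.1% parasitemia final) are added, and plates sit one parasite generation at 37 C in 5% CO2. Detection reagent is then added and luminescence measured.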
NS1 function inh – influenza NS1 inhibition; Potency, µM (doses to about 46.1 µM), inactives show top-dose activity, positive = more growth; hit rate 0.4% among 270,000; further: potency means the concentration at half of the fitted maximal effect; actives are rising curves; nearly all actives have a fitted effect of over 50% in size
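A cell-based growth assay was used: compounds that relieve NS1-induced slow growth of budding yeast raise OD600. Assay medium was yeast nitrogen base with ammonium sulphate and -URA supplement, pH 6.0, with 2% galactose.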
Pf growth 96h – P. falciparum growth inhibition at 96 hour, primary screen for plastid delayed-death inhibitors; Potency, µM (titrated, usually from 28.7 µM), inactives show at the top dose activity change, negative = inhibition, hits mostly inhibitors; hit rate 6.9% among 320,000; P. falciparum luciferase reporter growth, 96 h; active means well fitted inhibition curve with a large enough effect; inconclusive means small, poorly fitted or top-dose-only effect, or another doubt; inactive means no such curve, though single readings can be large or run the other way; further: potency means the concentration at half of the fitted maximal effect; on the % scale 0 is the no-effect control and ±100 the full control effect
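Readout is luminescence from an integrated firefly luciferase in P. falciparum. Red cells, 2% hematocrit and 0.05% parasitemia final, were cultured with compound through two parasite generations (96 hours) at 37 C, 5% CO2.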
Shiga inhibitor – inhibitors of Shiga toxin in Vero cells. hit rate 9.2% among 290,000. AID 2315. Vero cells, Shiga toxin protein synthesis inhibition reporter. inhibition, % at 38.7 µM; in the data active means inhibition mostly above about 28%, no sharp cut-off; inactive means mostly below about 43%; further: 0% is about no effect
SARS PLP yeast – blocks SARS-CoV papain-like protease in a yeast assay. S. cerevisiae expressing SARS-CoV PLpro, growth rescue. hit rate 0.19% among 330,000. Potency, µM (titrated, usually from 32.9 µM), inactives show at the top dose activity, positive = growth rescue, most hits filed as activators; further: potency means the concentration at half of the fitted maximal effect; 0% is about no effect; nearly all actives have a fitted effect of over 55% in size
Cycloheximide cs – counter-screen hit for Shiga toxin inhibitors, cycloheximide; hit rate 12% among 300,000; max response, %; cell reporter, cycloheximide protein synthesis inhibition counterscreen; in the data active means max response mostly above about 13%, no sharp cut-off; inactive means mostly below about 14%; further: read at 38.3 µM for the half of the compounds with a filed dose; 0% is about no effect
* hit, by the source's call; i = inactive; ? = inconclusive; . = not tested or not shown; [ ] = dose if it differs, or a comment. In the library only some 21% were active in any assay of this set; here they are far more common. Unless noted, the call rests on the fitted dose curve.

SMILES | Pf growth 48h | NS1 function inh | Pf growth 96h | Shiga inhibitor | SARS PLP yeast | Cycloheximide cs
O=C(Nc1ccccc1)N1CCN(c2ccc(F)cc2)CC1 | 13µM* | 0% | ? | 21 | -41% | 24
Cc1ccc(N=C2SC(C(=O)Nc3ccc(OC(F)(F)F)cc3)C(N)=C2C(=O)Nc2c(C)cc(C)cc2C)cc1 (stereo not given) | ? | ? | 12µM* | 13 | 20% | -2
COc1cccc(/C=N/NC(=O)CNC(=O)COc2cccc(C)c2)c1O | 2.9µM* | -2% | 46% | 14 | 4% | -1
O=S(=O)(Cc1nc2ccccc2s1)c1ccccc1 | 157% | -5% | 19% | 52* | -2% | 27*
Cc1cc(OCC(=O)N2CCC(O)CC2)c2c(C)cc(=O)oc2c1 | 2% | -1% | ? | -6 | 2% | 1
COc1ccc(C(=O)N2CCC(C(=O)c3ccc(F)cc3)CC2)cc1 | -10% | -24% | 8% | -11 | ? | -3
CC(C)n1cc(/C=C2/NC(=O)N(c3cccc(Cl)c3)C2=O)c2ccccc21 | 8.3µM* | 16% | 9.3µM* | 16 | -21% | 1
Cc1cc(OCC(=O)Nc2ccc3c(c2)OCCO3)cc(C)c1Cl | 31% | 1% | . | 33 | -11% | -3
CC1CCCC(N2C(=O)NC(NC(=O)c3ccco3)(C(F)(F)F)C2=O)C1C (stereo not given) | 1% | -36% | -11% | 25 | -11% | -3
O=C(NCCNCC(O)COc1ccc(O)cc1)N1CCOCC1 (stereo not given) | -15% | 0% | 6.7µM* | . | . | .
COc1ccc(S(=O)(=O)N/N=C(/C)c2ccncc2)c(OC)c1 | 6% | 1% | 27% | -4 | 4% | -2
CCOc1ccc(S(=O)(=O)N2CCC(C(=O)NC3CC3)CC2)cc1C | ? | -9% | -3% | -13 | -1% | -5
c1ccc(-n2nnc3ccccc32)nc1 | 57% | -16% | 61% | 67* | -5% | 26*
CCC1CCC(c2nnc(-c3ccc([N+](=O)[O-])cc3)o2)CC1 (stereo not given) | 34% | -6% | 17% | 14 | 25% | 13
CC(=O)Nc1cnc(NC(=O)c2cccc(F)c2)cc1C | 401% | -3% | -13% | 55* | 9% | 50*
CC(NC(=O)Cc1cccs1)c1ccc2c(c1)OCO2 (stereo not given) | 2% | 2% | ? | 12 | 3% | -2
COC(=O)C(O)(c1ccc2c(c1)CCCN2)C(F)(F)F (stereo not given) | . | -1% | 8.3µM* | -10 | 1% | -6
O=C1Nc2ccccc2N(O)N1c1ccc(S(=O)(=O)N2CCOCC2)cc1 | -3% | 5% | ? | -10 | 7% | -3
Cn1sc(=O)n(Cc2ccccc2)c1=O | . | . | . | -9 | . | -10
C/C(=N/N1CCN(c2ccccc2)CC1)c1cccc([N+](=O)[O-])c1 | 0% | . | 4% | 64* | -3% | 33*
O=c1c2ccccc2nc2oc3ccccc3n12 | 98% | -13% | 13µM* | 84* | -7% | 42*
Cc1ccc(-c2nnc(NCc3nc4ccccc4[nH]3)c3ccccc23)cc1S(=O)(=O)N1CCOCC1 | 12µM* | ? | 2.6µM* | -8 | 21% | -4
CC[N+](C)(CC)CCCCOc1ccc2c(c1)C(=O)c1cc(OCCCC[N+](C)(CC)CC)ccc1-2 | ? | -1% | ? | 10 | 0% | -1
Cc1ccc(NC(=O)CN2CCN(C(=O)c3ccco3)CC2)cc1 | 8% | -12% | -9% | -4 | 1% | -4
CSc1nsc(SCC(=O)Nc2ccc(OC(C)=O)cc2)n1 | 68% | -1% | 5% | 58 | 0% | 27*
SMILES | Pf growth 48h | NS1 function inh | Pf growth 96h | Shiga inhibitor | SARS PLP yeast | Cycloheximide cs
O=C(Nc1cccnc1Cl)c1cc(-c2cccc(O)c2)on1 | 44% | 5% | -3% | 70* | -2% | 16*
O=C(O)/C(=C\c1ccccc1OC(F)F)Sc1nnc(-c2ccc(F)cc2)o1 | 13% | . | 58% | -10 | -5% | 0
C=CCSc1nc(C)c(CC(=O)OCCCC)c(=O)[nH]1 | 22% | -2% | . | -12 | -4% | -6
Cc1cc(C(=O)NC2CCCN(Cc3ccccc3F)C2)n[nH]1 (stereo not given) | -1% | 8% | ? | -12 | -1% | -1
COc1ccccc1N1CCN(C(=O)CSc2ncccc2-c2nc3ccccc3[nH]2)CC1 | . | -40% | -13% | 14 | 7% | 21*
CCc1ccccc1NC(=O)c1cc(-c2cccs2)on1 | 54% | -26% | 217% | 38 | -2% | 17*
CCn1ccnc1CN1CCCC(C(=O)c2cc(Cl)ccc2OC)C1 (stereo not given) | 21% | 1% | 14% | -3 | 0% | -1
Cc1nc(OCC(=O)c2ccc(Cl)cc2)c(C#N)c2c1COC(C)(C)C2 | . | 4% | 12µM* | -7 | 2% | -1
O=C(NCCc1ccc(Cl)cc1)Nc1cccc(Cl)c1 | ? | -46% | 93% | 37* | -16% | 13
Cc1cc(C)n(Cc2ccc(C(=O)N/N=C/c3ccc(-c4ccc([N+](=O)[O-])cc4)o3)o2)n1 | -10% | 0% | 5.2µM* | -5 | 10% | -1
C/C(CC(=O)Nc1cc(C)ccn1)=N\NC(=O)C(=O)Nc1cccc(C)c1 | 82% | 1% | 1.5µM* | 32 | -23% | 26*
CC1CN=C(Nc2ccccc2)S1 (stereo not given) | 5% | 8% | 54% | 8 | 6% | 9
Cc1ccc(NC(=O)CNC(=O)c2cccs2)c(O)c1 | 45% | . | ? | . | 2% | .
Cc1nc2ccccc2c(=O)n1-c1ccc(F)cc1 | 19% | 0% | -1% | -2 | 7% | -1
CC(=O)c1cccc(NC(=O)CN(C)S(=O)(=O)c2cccc3nsnc23)c1 | -9% | 12% | ? | -5 | 1% | 12
CC(=O)OCC(=O)[C@]12OC(C)(C)O[C@@H]1C[C@H]1[C@H]3CC=C4C[C@@H](O)CC[C@]4(C)[C@H]3CC[C@]12C | . | -13% | . | . | . | .
Cc1ccc(-c2csc(NC(=O)/C=C/c3cccs3)n2)cc1C | ? | -3% | ? | -2 | -8% | -5
Cc1nnc(SCc2ccc(C(=O)Nc3cc(Cl)ccc3C)cc2)s1 | 38% | -8% | ? | 36 | 16% | 13
CCOC(=O)c1cc(C#N)c(Oc2cccc(C(F)(F)F)c2)nc1-c1ccccc1 | 13µM* | 6% | ? | 25 | 5% | 0
Cc1ccc(Sc2ncccc2COC(=O)Nc2c(C)cccc2C)cc1 | ? | 12% | 7.4µM* | -6 | -21% | 2
CN1CCN(c2ccc(NC(=O)c3ccc(Cl)cc3Cl)cc2)CC1 | -28% | 17% | -21% | . | 1% | 15*
CN(CC(=O)Nc1ccc(F)c(F)c1F)C(=O)c1ccc2c(c1)OCCO2 | 33% | . | 20% | . | -4% | .
O=C(Cn1cnc2scc(-c3cccc([N+](=O)[O-])c3)c2c1=O)NCc1ccco1 | 8% | . | ? | 3 | 2% | -4
CC(C#Cc1ccc2c(c1)COc1c3ccccc3nn1-2)OC(C)(C)C (stereo not given) | 45% | . | 128% | . | 3% | .
